Screening results: PubChem BioAssay, several laboratories
cardiac RTF act: cardiac RTF calcium sensitivity activators, primary screen, biochemical, IANBD-TnC fluorescence, EC20 calcium; Troponin I, cardiac muscle (Homo sapiens) + Troponin T, cardiac muscle (Homo sapiens) + …; IANBD-labeled TnC RTF fluorescence at EC20 calcium; 0% EC20 calcium, 100% full calcium; activation, % at 7.2 µM; 0.24% of 340,000 active;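 active = activation above the mean over all tested compounds plus 3 SD, cut at about 30% in these data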;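 also: rise in fluorescence read as greater calcium sensitivity of cardiac thin filaments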
IDE act: human IDE activators in live cells, primary screen, fluorescence polarization, HEK cells, FAbeta-B substrate; 0.073% of 340,000 active; activation, % at 5.96 µM; Insulin-degrading enzyme (Homo sapiens), P14735; FAbeta-B cleavage; 0% vehicle, 100% cell-free pure enzyme wells;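 active = activation above the mean of all tested compounds plus 3 SD, set per screening campaign, cut at about 17% in these data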
Cardiac RTF inh: cardiac RTF calcium sensitivity inhibitors, primary screen, biochemical, IANBD-TnC fluorescence, EC70 calcium; Troponin I, cardiac muscle (Homo sapiens) + Troponin T, cardiac muscle (Homo sapiens) + …; IANBD-labeled cardiac RTF, Ca2+ fluorescence; inhibition, % at 7.15 µM; 0.12% of 340,000 active; AID 493244, 2011;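 active = inhibition above the mean inhibition of all tested compounds plus 3 SD, cut at about 17% in these data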;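 also: assay run at fixed EC70 calcium of 1.6 mM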
IDE inh: human IDE inhibitors in live cells, primary screen, fluorescence polarization, HEK cells, FAbetaB substrate | FAbetaB cleavage | inhibition, % at 5.59 µM | 0.41% of 320,000 active;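 active = percent inhibition above the average of all tested compounds plus 3 SD, set per screening campaign, cut at about 16% in these data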;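 also: IDE supplied by intact live HEK cells; FP after avidin binding of uncleaved biotin substrate so inhibition keeps polarization high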
CRFR2-BP antag: antagonists of CRF-BP/CRF-R2 complex, primary screen, cell-based, HEK293, calcium dye fluorescence, uHTS | CRF-induced calcium fluorescence | inhibition, % at 11.8 µM | 0.59% of 350,000 active | AID 588475, 2011;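 active = inhibition of the ligand-induced calcium signal above about 50% at the single tested concentration, limit read from the data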
CRFBP-R2 agonist: agonists of CRF-BP/CRF-R2 complex, primary screen, cell-based, HEK293, calcium dye fluorescence, uHTS | calcium dye fluorescence (FLIPR); percent of saturating CRF peptide response | AID 588473, 2011 | CRF-binding protein / CRF receptor 2 complex (human) | activation, % at 13.2 µM | 0.46% of 350,000 active;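 active = activation of at least 50%, plus an integration ratio under a set limit after plate pattern correction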
Hits are given with their value; - = inactive; . = no result given. A selection: hits, their analogues and other compounds. The true share with any hit is near 1.5%.

SMILES	cardiac RTF act	IDE act	Cardiac RTF inh	IDE inh	CRFR2-BP antag	CRFBP-R2 agonist
Nc1ccc2ccc3cccc[n+]3c2c1	743	46	-	-	-	163
Cc1ccc(OC(=O)N(C)C[C@@H]2OCc3cnnn3CCCC(=O)N([C@H](C)CO)C[C@H]2C)cc1	.	.	.	.	-	-
CCCCCC[N+](=O)[O-]	-	-	-	-	-	-
CCOP(=O)(OCC)c1cc(CC)ccc1O	-	-	-	-	93	-
O=C(O)Cn1cc(C(=O)c2ccccc2)c2ccccc21	-	-	-	-	-	-
Cc1ccc(Sc2ccc(C=C3C(=O)N(C)C(=O)N(C)C3=O)o2)cc1	-	-	-	-	-	-
O=C1NC(=O)C(=CN2CCc3ccccc32)C(=O)N1	-	-	-	-	-	-
O=C1NC(=O)N(Cc2ccccc2)C(=O)/C1=C\N1CCCc2ccccc21	36	-	-	-	-	-
CN(C)P(=O)(NC(=O)c1cccn1C)N(C)C	-	-	-	-	107	-
CN1C(=O)C(=Cc2ccc(N3CCCCCC3)o2)C(=O)N(C)C1=S	58	-	-	-	-	99
CN1C(=O)C(=Cc2ccc(N3CCOCC3)o2)C(=O)N(C)C1=O	72	-	-	-	-	-
Oc1cc(Cl)c(Cl)c(Cl)c1	-	-	-	.	55	-
Cc1ccc(O)c(CN2CCC3CCC(C3)C2)c1 (configuration not stated)	-	-	-	.	-	-
C=C(C)[C@@]12OC3(c4ccccc4)O[C@@H]1C1[C@@H]4O[C@]4(CO)[C@@H](O)[C@]4(O)C(=O)C(C)=C[C@H]4[C@@]1(O3)[C@H](C)[C@H]2OC(=O)/C=C/C=C/c1ccccc1 (some centres not stated)	-	-	-	-	111	-
Cc1cc(N(CCCl)CCCl)ccc1C=Cc1ccncn1	79	-	-	.	-	-
C[C@]12CCC3C(CC[C@@H]4C[C@@H](O)CC[C@]34C)C1CC[C@@H]2O (some centres not stated)	-	-	-	.	-	-
COc1ccccc1NC(=O)c1cn(CCC#N)nc1-c1ccc(F)cc1	-	-	-	.	-	-
CCCCCc1nc2ccccc2c(=O)n1-c1ccccc1[N+](=O)[O-]	-	-	-	-	-	-
Cc1ccc(OC(=O)N(C)C[C@@H]2OCc3cnnn3CCCC(=O)N([C@@H](C)CO)C[C@@H]2C)cc1	.	.	.	.	60	-
CCc1c(C)nc(N)nc1N1N=C1SC(C(C)=O)C(C)=O	-	-	-	-	-	-
CN1C(=O)C(=Cc2ccc(-c3cccc(Cl)c3)o2)C(=O)N(C)C1=O	.	.	.	-	.	.
COc1ccc(C(O)(c2ccccc2)c2ccncc2)cc1 (configuration not stated)	-	-	-	.	-	-
Cc1cc(N(CCCl)CCCl)ccc1/C=N/N=C(\N)c1cnccn1	-	-	-	-	-	-
CCCCCCCCCCCCCCCC[N+](C)(C)C	-	-	-	-	66	-
COCCNC(=O)Cn1cc(C(=O)c2ccccc2F)c2ccccc21	-	-	-	-	-	-
SMILES	cardiac RTF act	IDE act	Cardiac RTF inh	IDE inh	CRFR2-BP antag	CRFBP-R2 agonist
CCC/C=N/O	-	-	-	-	-	-
CCCOC(=O)C1C2CCC(O2)C1C(=O)O (configuration not stated)	-	-	-	.	-	-
CCCCCc1nc2c(c(=O)c3ccccc3n2C)c(=O)n1C1CCCCCC1	-	-	-	-	-	219
O=c1ccc2c(O)c3ccoc3cc2o1	-	-	-	-	-	-
Oc1cc(Cl)c(Cl)c(Cl)c1Cl	-	-	-	.	-	-
COc1ccc(NC(=O)[C@@H](NC(=O)N2C[C@H]3C[C@@H](C2)c2cccc(=O)n2C3)C(C)C)cc1	-	-	-	-	-	-
Cn1cc(C(=O)c2ccccc2)c2ccccc21	-	-	-	-	53	-
C[n+]1c(-c2ccccc2)c2cc(N)ccc2c2ccc(N)cc21	-	-	-	-	-	-
